Assay results: PubChem BioAssay (NCI)
About 83,000 compounds went through this panel and 20% of them were active in at least one assay; those are over-represented in the sample as a whole.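 Negative percent growth values reflect cell death: -40 means 40% of the cells present at the start died, and -100 means all died.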 Active and inactive are the calls of the source. How the source made its calls: active means growth percent below 10; inactive means the rest.

Legend:
Assay in all cases: NCI-60 one-dose screen, 48 h (100 = growth as untreated, 0 = no growth, -100 = all killed)
Conditions in all cases: 10 µM unless noted
DU-145 prostate = system: DU-145 prostate
K-562 leukemia = system: K-562 leukemia
MALME-3M melanoma = system: MALME-3M melanoma
MDA-MB-231 breast = system: MDA-MB-231 breast
RXF 393 renal = system: RXF 393 renal
SF-268 CNS = system: SF-268 CNS
SF-295 CNS = system: SF-295 CNS
SF-539 CNS = system: SF-539 CNS
UACC-257 melanoma = system: UACC-257 melanoma
M14 melanoma = system: M14 melanoma

Measured: growth

CN1CCN(c2ccc(Nc3nc(NCCNS(=O)(=O)c4ccc5ccccc5c4)c4sccc4n3)cc2)CC1
active: K-562 leukemia 1.59% | MALME-3M melanoma 2.39% | M14 melanoma -82.6%
inactive: DU-145 prostate 84% | MDA-MB-231 breast 74.3% | RXF 393 renal 29.4% | SF-268 CNS 63.3% | SF-295 CNS 102% | SF-539 CNS 65% | UACC-257 melanoma 65.7%

C#C[C@]1(O)CC[C@H]2[C@@H]3CC=C4c5sc(Nc6ccc(C)cn6)nc5CC[C@]4(C)[C@H]3CC[C@@]21C
active: K-562 leukemia -2.56% | MALME-3M melanoma -31.4% | MDA-MB-231 breast -1.2% | RXF 393 renal -78.6% | SF-268 CNS -7.73% | SF-295 CNS -70.2% | SF-539 CNS -66.8% | UACC-257 melanoma -42.8% | M14 melanoma -48.8%
inactive: DU-145 prostate 27.9%

C=CCSC1=NC2C(N(CC)C(=O)N2CC)N1/N=C/C=C/c1ccccc1OC (stereo not given)
inactive: DU-145 prostate 92.2% | K-562 leukemia 28% | MALME-3M melanoma 72.2% | MDA-MB-231 breast 82.5% | RXF 393 renal 79.3% | SF-268 CNS 89.2% | SF-295 CNS 58.5% | SF-539 CNS 78.1% | UACC-257 melanoma 83% | M14 melanoma 72.6%

C#CCN(C)CCCOc1ccc(NC(=O)CCCCCCCCC(=O)NO)cc1Cl
inactive: DU-145 prostate 81.7% | K-562 leukemia 40.7% | MALME-3M melanoma 45.9% | MDA-MB-231 breast 89.5% | RXF 393 renal 37.3% | SF-268 CNS 97.8% | SF-295 CNS 50.2% | SF-539 CNS 74.5% | UACC-257 melanoma 42.8% | M14 melanoma 72.9%

Clc1cccc(/C=N/Nc2nc(N/N=C/c3cccc(Cl)c3)nc(N3CCOCC3)n2)c1
active: MALME-3M melanoma -43.7%
inactive: DU-145 prostate 42.5% | K-562 leukemia 11.8% | MDA-MB-231 breast 71.3% | RXF 393 renal 17.4% | SF-268 CNS 65.9% | SF-295 CNS 57.7% | SF-539 CNS 43.6% | UACC-257 melanoma 39.1% | M14 melanoma 35.2%

O=C(CCCCCCN1CC(=O)N2[C@@H](C3CC3)c3[nH]c4ccccc4c3C[C@H]2C1=O)NO
inactive: DU-145 prostate 70.9% | K-562 leukemia 21.5% | MALME-3M melanoma 10.1% | MDA-MB-231 breast 83.7% | RXF 393 renal 76.5% | SF-268 CNS 93.6% | SF-295 CNS 74.9% | SF-539 CNS 60.7% | UACC-257 melanoma 41.9% | M14 melanoma 60.2%

O=S(=O)(NCCCNc1nccc(-c2[nH]c(-c3ccccc3)nc2-c2ccc(F)c(O)c2)n1)c1ccc(C(F)(F)F)cc1
inactive: DU-145 prostate 79.9% | MDA-MB-231 breast 67.1% | RXF 393 renal 24.5% | SF-268 CNS 54% | SF-295 CNS 31.3% | SF-539 CNS 31.1% | UACC-257 melanoma 24.6%
active: K-562 leukemia 9.88% | MALME-3M melanoma -5.99% | M14 melanoma 3.88%

Cc1ccc2c(n1)C(=O)C(Cl)=C(Nc1cc(C(F)(F)F)cc(C(F)(F)F)c1)C2=O
inactive: DU-145 prostate 95.3% | MALME-3M melanoma 47.9% | MDA-MB-231 breast 87.1% | RXF 393 renal 74.5% | SF-268 CNS 87.1% | SF-295 CNS 95.7% | SF-539 CNS 93.9% | UACC-257 melanoma 75.2% | M14 melanoma 89.9%
active: K-562 leukemia 4.18%

Clc1ccc2c(N/N=C/c3c[nH]c4ccccc34)ccnc2c1
active: DU-145 prostate -90.2% | K-562 leukemia -22.1% | MALME-3M melanoma -95.8% | MDA-MB-231 breast -83.5% | RXF 393 renal -87.2% | SF-268 CNS -58.4% | SF-295 CNS -85.3% | SF-539 CNS -86.7% | UACC-257 melanoma -91.8% | M14 melanoma -89.3%

COc1ccc(/C=N/NC(=O)c2c(N)nn(C)c2Nc2ccccc2)cc1Oc1ccccc1
inactive: DU-145 prostate 101% | K-562 leukemia 88% | MALME-3M melanoma 91.1% | MDA-MB-231 breast 94.9% | RXF 393 renal 87.1% | SF-268 CNS 94% | SF-295 CNS 90.4% | SF-539 CNS 95.7% | UACC-257 melanoma 96.9% | M14 melanoma 101%

O=C(NNc1nc2cc(F)cc(F)c2n2cccc12)c1cccnn1
inactive: DU-145 prostate 20.8% | K-562 leukemia 12.8% | MALME-3M melanoma 21.4% | MDA-MB-231 breast 30.2% | RXF 393 renal 22.3% | SF-268 CNS 12%
active: SF-295 CNS 9.98% | SF-539 CNS 3.8% | UACC-257 melanoma 3.33% | M14 melanoma 7.06%

O=c1oc2ccc(-c3ccc(F)cc3F)cc2c(=O)n1-c1ccc(Br)cc1F
inactive: DU-145 prostate 85.2% | K-562 leukemia 45.4% | MALME-3M melanoma 61.5% | MDA-MB-231 breast 87% | RXF 393 renal 80.8% | SF-268 CNS 58.6% | SF-295 CNS 77.6% | SF-539 CNS 74.3% | UACC-257 melanoma 48.1% | M14 melanoma 80.7%

O=C(/C=C/c1cccc(F)c1)c1cccc(OCCCOc2cccc(C(=O)/C=C/c3cccc(F)c3)c2)c1
active: SF-295 CNS -19.8%
inactive: DU-145 prostate 86.6% | K-562 leukemia 21.7% | MALME-3M melanoma 99.4% | MDA-MB-231 breast 81% | RXF 393 renal 70.1% | SF-268 CNS 92.1% | SF-539 CNS 92.3% | UACC-257 melanoma 107% | M14 melanoma 92%
